Laboratory results as given in PubChem BioAssay (NCI).
Values joined by “and” are separate entries in the source; they are usually repeats but may differ in a detail not shown here. Equal values may be shown once. The panel holds about 83,000 compounds, 20% with a hit somewhere; the sample as a whole holds those more often.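 Single-dose data. Exposure time 48 hours. Values below 10 considered active.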 Active and inactive are the calls of the source.

Experiments:
Experiment in all cases: NCI-60 one-dose screen, 48 h (100 = growth as untreated, 0 = no growth, -100 = all killed)
Conditions in all cases: 10 µM unless noted
SK-MEL-2 melanoma = tested on: SK-MEL-2 melanoma
EKVX NSCLC = tested on: EKVX NSCLC
SN12C renal = tested on: SN12C renal
UO-31 renal = tested on: UO-31 renal
TK-10 renal = tested on: TK-10 renal
ACHN renal = tested on: ACHN renal
A498 renal = tested on: A498 renal
CCRF-CEM leukemia = tested on: CCRF-CEM leukemia
MOLT-4 leukemia = tested on: MOLT-4 leukemia
SR leukemia = tested on: SR leukemia
RPMI-8226 leukemia = tested on: RPMI-8226 leukemia
OVCAR-8 ovarian = tested on: OVCAR-8 ovarian
OVCAR-5 ovarian = tested on: OVCAR-5 ovarian
OVCAR-4 ovarian = tested on: OVCAR-4 ovarian
SK-OV-3 ovarian = tested on: SK-OV-3 ovarian
IGROV1 ovarian = tested on: IGROV1 ovarian
OVCAR-3 ovarian = tested on: OVCAR-3 ovarian
HS 578T breast = tested on: HS 578T breast
NCI/ADR-RES ovarian = tested on: NCI/ADR-RES ovarian
CAKI-1 renal = tested on: CAKI-1 renal

Structure (SMILES) | growth (SK-MEL-2 melanoma) | growth (EKVX NSCLC) | growth (SN12C renal) | growth (UO-31 renal) | growth (TK-10 renal) | growth (ACHN renal) | growth (A498 renal) | growth (CCRF-CEM leukemia) | growth (MOLT-4 leukemia) | growth (SR leukemia) | growth (RPMI-8226 leukemia) | growth (OVCAR-8 ovarian) | growth (OVCAR-5 ovarian) | growth (OVCAR-4 ovarian) | growth (SK-OV-3 ovarian) | growth (IGROV1 ovarian) | growth (OVCAR-3 ovarian) | growth (HS 578T breast) | growth (NCI/ADR-RES ovarian) | growth (CAKI-1 renal)
COc1ccc(/C=N/Nc2nc3ccccc3s2)cc1 | 117% (inactive) | 67.4% (inactive) | 89% (inactive) | 62.6% (inactive) | 112% (inactive) | 90.6% (inactive) | 115% (inactive) | 34.7% (inactive) | 85.8% (inactive) | 87.9% (inactive) | 104% (inactive) | 105% (inactive) | 103% (inactive) | 87.5% (inactive) | 90% (inactive) | 68.5% (inactive) | 86.4% (inactive) | 105% (inactive) | 98.7% (inactive) | 
Cc1cc(-c2ccc(N=Nc3c(C)nn(-c4ccc(S(=O)(=O)O)cc4)c3O)c(C)c2)ccc1N=Nc1ccc(O)c(C(=O)O)c1 | 73% (inactive) | 104% (inactive) | 95.8% (inactive) | 69.1% (inactive) | 141% (inactive) | 98% (inactive) | 120% (inactive) | 99.4% (inactive) | 102% (inactive) | 86% (inactive) |  | 95.7% (inactive) | 94.4% (inactive) | 106% (inactive) | 96.9% (inactive) | -9.24% (active) | 106% (inactive) |  | 104% (inactive) | 100% (inactive)
NC(=O)Cc1nc(O)cc(=O)[nH]1 | 102% (inactive) | 103% (inactive) | 96.2% (inactive) | 95.4% (inactive) | 94% (inactive) | 107% (inactive) | 85.6% (inactive) | 88.3% (inactive) | 95.6% (inactive) | 93.5% (inactive) | 85.2% (inactive) | 93.8% (inactive) | 109% (inactive) | 113% (inactive) | 89.7% (inactive) | 109% (inactive) | 109% (inactive) | 91.9% (inactive) | 115% (inactive) | 
CCOP(C)(=O)/C(Cc1ccc(OC)c(OC)c1)=N\O (stereo not given) | 111% (inactive) | 98.3% (inactive) | 103% (inactive) | 91.2% (inactive) | 107% (inactive) | 106% (inactive) | 104% (inactive) | 110% (inactive) | 112% (inactive) | 105% (inactive) | 99.3% (inactive) | 114% (inactive) | 96.6% (inactive) | 107% (inactive) | 115% (inactive) | 104% (inactive) | 111% (inactive) | 94.9% (inactive) |  | 
CC1=CC(=O)C=CC1=Nc1ccc(N(C)C)cc1 | 44.6% (inactive) | -44.9% (active) | 90.6% (inactive) and 46.4% (inactive) | 65.6% (inactive) and 50.7% (inactive) | 126% (inactive) and 115% (inactive) | 96.6% (inactive) and 55.3% (inactive) | 92.7% (inactive) and 121% (inactive) | -28.7% (active) | 50.4% (inactive) and 12% (inactive) | 29.3% (inactive) | 66.5% (inactive) and -4.07% (active) | 85.7% (inactive) and 52% (inactive) | 140% (inactive) and 83.9% (inactive) | 44.9% (inactive) and 21.1% (inactive) | 94.2% (inactive) and 71.8% (inactive) | 88.5% (inactive) and 49.4% (inactive) | 69.4% (inactive) and -93.6% (active) |  | 78.1% (inactive) and 37.9% (inactive) | 
COc1ccc(CCO)cc1 | 91.7% (inactive) | 107% (inactive) | 100% (inactive) | 96.9% (inactive) | 96.3% (inactive) | 103% (inactive) | 97.2% (inactive) | 101% (inactive) | 60.7% (inactive) | 75.6% (inactive) | 110% (inactive) | 101% (inactive) | 103% (inactive) | 111% (inactive) | 109% (inactive) | 99.6% (inactive) | 111% (inactive) |  | 108% (inactive) | 
O=C1C=CC[C@H](/C=C/c2ccccc2)O1 | -21.8% (active) and -43.1% (active) | 54.5% (inactive) and 56.3% (inactive) | 55.6% (inactive) and 9.16% (active) | 38.8% (inactive) and 41% (inactive) | 41.7% (inactive) and 22.3% (inactive) |  | -18.3% (active) and -10.1% (active) | 12.5% (inactive) and -3.54% (active) | 3.44% (active) and -22.1% (active) | 5.19% (active) | -34.8% (active) | 21.2% (inactive) and 14.4% (inactive) | 57.6% (inactive) and 54.9% (inactive) | 36% (inactive) and 33.6% (inactive) | 132% (inactive) and 7.79% (active) | -35.5% (active) and 15.7% (inactive) | 1.02% (active) and -41.3% (active) | 25.4% (inactive) and 19.5% (inactive) |  | 11.4% (inactive) and 2.9% (active)
S=c1ccc2ccccc2[nH]1 | 97.9% (inactive) and 97.2% (inactive) | 107% (inactive) and 103% (inactive) | 101% (inactive) | 88.2% (inactive) and 80.9% (inactive) | 105% (inactive) and 108% (inactive) |  | 110% (inactive) | 103% (inactive) and 101% (inactive) | 93.3% (inactive) and 100% (inactive) | 109% (inactive) and 97.3% (inactive) | 109% (inactive) and 104% (inactive) | 102% (inactive) and 98.6% (inactive) | 102% (inactive) and 105% (inactive) | 104% (inactive) and 108% (inactive) | 97.9% (inactive) and 101% (inactive) | 104% (inactive) and 106% (inactive) | 114% (inactive) and 107% (inactive) | 97.7% (inactive) and 103% (inactive) |  | 96.5% (inactive)
CC1CCC(=O)N1c1ccc(N)cc1 (stereo not given) | 99.7% (inactive) | 104% (inactive) | 106% (inactive) | 93.7% (inactive) | 94.8% (inactive) | 104% (inactive) | 98.4% (inactive) | 107% (inactive) | 105% (inactive) | 93.8% (inactive) | 103% (inactive) | 100% (inactive) | 99.9% (inactive) | 107% (inactive) | 99.3% (inactive) | 101% (inactive) | 108% (inactive) | 108% (inactive) | 106% (inactive) | 
OCCSc1ccc(Cl)cc1 | 109% (inactive) and 90.7% (inactive) | 100% (inactive) and 89.4% (inactive) | 104% (inactive) and 93% (inactive) | 95.9% (inactive) and 85.7% (inactive) | 87.7% (inactive) |  | 107% (inactive) and 88.9% (inactive) | 119% (inactive) and 96.7% (inactive) | 118% (inactive) and 91.7% (inactive) | 117% (inactive) and 99.7% (inactive) | 122% (inactive) and 84.6% (inactive) | 111% (inactive) and 103% (inactive) | 105% (inactive) and 91.1% (inactive) | 104% (inactive) and 99.9% (inactive) | 112% (inactive) and 86.9% (inactive) | 109% (inactive) and 93.6% (inactive) | 124% (inactive) and 110% (inactive) | 101% (inactive) | 108% (inactive) and 102% (inactive) | 107% (inactive) and 91.1% (inactive)
COc1cc(C2c3cc4c(cc3C(OC(=O)C[n+]3ccccc3)C3COC(=O)C23)OCO4)cc(OC)c1OC (stereo not given) | 33.5% (inactive) | 42.5% (inactive) | 12.4% (inactive) | 39.4% (inactive) | 63.4% (inactive) | 20.9% (inactive) | -19.9% (active) | 12.9% (inactive) | 15.5% (inactive) | 11.5% (inactive) | 36.2% (inactive) | 14.7% (inactive) | 54% (inactive) | 41.5% (inactive) | 33% (inactive) | 16.5% (inactive) | -57.7% (active) |  | -3.91% (active) | 
CC(=O)Nc1ccc(OC(C)=O)cc1 | -16.6% (active) and 111% (inactive) | 49.5% (inactive) and 99.5% (inactive) | 20.2% (inactive) and 102% (inactive) | 21.8% (inactive) and 98.6% (inactive) | 42% (inactive) and 99.1% (inactive) | 26.8% (inactive) and 110% (inactive) | -40.5% (active) and 65.6% (inactive) | 6.69% (active) and 106% (inactive) | 15.2% (inactive) and 117% (inactive) | 115% (inactive) |  | 8% (active) and 101% (inactive) | 35.7% (inactive) and 97.5% (inactive) | 98.7% (inactive) | -4.1% (active) and 121% (inactive) | 23.7% (inactive) and 113% (inactive) | 2.02% (active) and 113% (inactive) | 29.7% (inactive) and 118% (inactive) |  | 17.8% (inactive) and 98.8% (inactive)
